Results taken from PubChem BioAssay (EPA / NIEHS).
Activity calls are given as the source filed them. The calls were made as follows: active = hit-call score of the fitted dose curve at least 0.9, where 1 is the maximum; inactive = score below 0.9.

What follows are compounds tested on MYC, MYC (gene 4609) (assay: LTEA_HepaRG_MYC: Life Technologies and Expression Analysis (LTEA) Assay for MYC using HepaRG (AID 2283518)). Details: mRNA level, 48 h; actives raise or lower the signal.
How it was run: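 Expression changes were scored by TaqMan qRT-PCR with ACTB, GAPDH and POLR2A normalization. Cultures in serum-free induction medium received duplicate 8-point concentration series, highest 100 uM, for 48 h; DMSO (0.5%) served as baseline.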
With COCC(C)N(C(=O)CCl)c1c(C)csc1C (stereo not drawn) the outcome was “inactive”.
With COC(=O)c1c(C(F)F)nc(C(F)(F)F)c(C2=NCCS2)c1CC(C)C the outcome was “inactive”.
For Cn1c(-c2ccccc2)cc(-c2ccccc2)[n+]1C, the AC50 was 3.12 µM (active).
In the case of COC(=O)NS(=O)(=O)c1ccc(N)cc1, the outcome is reported as “inactive”.
In the case of CC(C)Nc1nc(Cl)nc(NC(C)C)n1, the outcome is reported as “inactive”.
COC(=O)NC(=S)Nc1ccccc1NC(=S)NC(=O)OC was tested, and the outcome was “inactive”.
In the case of Clc1cccc(C(Cl)(Cl)Cl)n1, the outcome is reported as “inactive”.
COP(=S)(OC)Oc1ccc([N+](=O)[O-])c(C)c1 was tested, and the outcome was “inactive”.
With CCOP(=S)(OCC)Oc1nc(Cl)n(C(C)C)n1 the outcome was “inactive”.
COc1cc(Cl)c(OC)cc1Cl was tested, and the outcome was “inactive”.
With CCCCC(O)(Cn1cncn1)c1ccc(Cl)cc1Cl (stereo not drawn) the AC50 was 74.7 µM (active).
With CNC(=O)N(C)c1nnc(C(C)(C)C)s1 the outcome was “inactive”.
For O=C(Nc1ccccc1-c1ccc(Cl)cc1)c1cccnc1Cl, the outcome was “inactive”.
With CCNC(=O)NC(=O)C(C#N)=NOC the outcome was “inactive”.
With CCN(CC)C(=O)C(C)Oc1cccc2ccccc12 (stereo not drawn) the outcome was “inactive”.
With CC1(C)CON(Cc2ccccc2Cl)C1=O the outcome was “inactive”.
CCOc1nc(C(Cl)(Cl)Cl)ns1 was tested, and the AC50 was 1.03 µM (active).
In the case of CN=C=S, the outcome is reported as “inactive”.
In the case of C=C(C)CN(CC)c1c([N+](=O)[O-])cc(C(F)(F)F)cc1[N+](=O)[O-], the outcome is reported as “inactive”.
With Nc1c(Cl)c(Cl)nc(C(=O)O)c1Cl the outcome was “inactive”.
In the case of CC1(C)C(C=C(Cl)Cl)C1C(=O)OC(C#N)c1cccc(Oc2ccccc2)c1 (stereo not drawn), the outcome is reported as “inactive”.
Cc1cnc(C2=NC(C)(C(C)C)C(=O)N2)c(C(=O)O)c1 (stereo not drawn) was tested, and the outcome was “inactive”.
In the case of CSC(=O)c1c(C(F)F)nc(C(F)(F)F)c(C(=O)SC)c1CC(C)C, the outcome is reported as “inactive”.
